Results published in PubChem BioAssay (EPA / NIEHS).
The source made the active and inactive calls. Rule for the calls: active = hit-call score of the fitted dose curve at least 0.9, where 1 is the maximum; inactive = score below 0.9.

Experiments:
Conditions in all cases: mRNA level, 48 h; actives raise or lower the signal
[1] = read-out: ATP-citrate lyase (ACLY), ACLY (gene 47); assay: LTEA_HepaRG_ACLY: Life Technologies and Expression Analysis (LTEA) Assay for ATP-citrate lyase (ACLY) using HepaRG (AID 2283466)
How it was run: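 HepaRG, 48 h exposure, 8-pt half-log dilutions (top 100 uM), 0.5% DMSO. Readout: ACLY mRNA, TaqMan qRT-PCR, housekeeping-normalized (ACTB/GAPDH/POLR2A). Bidirectional curve fit vs DMSO.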

[2] = read-out: Peroxisomal acyl-coenzyme A oxidase 1 (ACOX1) gene, ACOX1 (gene 51); assay: LTEA_HepaRG_ACOX1: Life Technologies and Expression Analysis (LTEA) Assay for Peroxisomal acyl-coenzyme A oxidase 1 (ACOX1) gene using HepaRG (AID 2283467)
How it was run: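 Measured by qRT-PCR against three housekeeping genes: ACOX1 transcript change in human HepaRG cells after 48 h dosing. Concentrations ran up to 100 uM in half-log steps. Curves were fitted bidirectionally relative to 0.5% DMSO.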

[3] = read-out: Bcl-2 (BAD) gene, BAD (gene 572); assay: LTEA_HepaRG_BAD: Life Technologies and Expression Analysis (LTEA) Assay for Bcl-2 (BAD) gene using HepaRG (AID 2283469)
How it was run: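 BAD transcript change, measured by qRT-PCR against three housekeeping genes and fitted in both directions relative to 0.5% DMSO, after 48 h chemical treatment of human HepaRG liver cells at concentrations up to 100 uM.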

[4] = read-out: Bcl-2 (BAX) gene, BAX (gene 581); assay: LTEA_HepaRG_BAX: Life Technologies and Expression Analysis (LTEA) Assay for Bcl-2 (BAX) gene using HepaRG (AID 2283470)
How it was run: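 HepaRG (human liver), 48 h exposure, duplicate wells. 8-pt curve, half-log from 100 uM, 0.5% DMSO. BAX transcript by TaqMan qRT-PCR; ACTB/GAPDH/POLR2A normalization; gain or loss vs DMSO baseline.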

[5] = read-out: adenosine kinase (ADK) gene, ADK (gene 132); assay: LTEA_HepaRG_ADK: Life Technologies and Expression Analysis (LTEA) Assay for adenosine kinase (ADK) gene using HepaRG (AID 2283471)
How it was run: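 Differentiated HepaRG cells dosed 48 h in serum-free induction medium, 0.5% DMSO vehicle, eight half-log concentrations from 100 uM, in duplicate. ADK mRNA by TaqMan qRT-PCR normalised to ACTB, GAPDH, POLR2A; bidirectional fit versus DMSO.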

[6] = read-out: Alpha-fetoprotein (AFP) gene, AFP (gene 174); assay: LTEA_HepaRG_AFP: Life Technologies and Expression Analysis (LTEA) Assay for Alpha-fetoprotein (AFP) gene using HepaRG (AID 2283472)
How it was run: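 HepaRG, single lot; 48 h post-plating -> serum-free induction medium; cpd 8-pt, 100 uM top, half-log, 0.5% DMSO, duplicate, 48 h. RNA -> qRT-PCR AFP, norm ACTB/GAPDH/POLR2A. Bidirectional fit vs DMSO.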

BCL2L11 (gene 10018) = assay: LTEA_HepaRG_BCL2L11: Life Technologies and Expression Analysis (LTEA) Assay for Bcl-2 (BCL2L11) gene using HepaRG (AID 2283473)
How it was run: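 HepaRG, 48 h exposure, 8-pt half-log series from 100 uM in 0.5% DMSO, duplicates; qRT-PCR (Fluidigm TaqMan) for BCL2L11, housekeeping-normalized; bidirectional curve fit relative to DMSO baseline.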

[7] = read-out: Apolipoprotein A-V (APOA5) gene, APOA5 (gene 116519); assay: LTEA_HepaRG_APOA5: Life Technologies and Expression Analysis (LTEA) Assay for Apolipoprotein A-V (APOA5) gene using HepaRG (AID 2283474)
How it was run: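 HepaRG, 48 h chemical exposure in serum-free induction medium, 8-pt half-log series (top 100 uM), 0.5% DMSO vehicle, duplicates. Readout: APOA5 mRNA by qRT-PCR, housekeeping-normalized; bidirectional fit vs DMSO baseline.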

[8] = read-out: Apoptosis regulator Bcl-2 (Homo sapiens) (UniProt P10415); assay: LTEA_HepaRG_BCL2: Life Technologies and Expression Analysis (LTEA) Assay for Bcl-2 gene using HepaRG (AID 2283475)
How it was run: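 HepaRG, plated 48 h then switched to serum-free induction medium; dosed 48 h, 8 conc. (max 100 uM, half-log steps), duplicate, 0.5% DMSO. Lysis in RLT, RNA isolated, TaqMan qRT-PCR for BCL2; ACTB/GAPDH/POLR2A normalisation; bidirectional fit vs DMSO.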

[9] = read-out: Bcl-2 (BID) gene, BID (gene 637); assay: LTEA_HepaRG_BID: Life Technologies and Expression Analysis (LTEA) Assay for Bcl-2 (BID) gene using HepaRG (AID 2283476)
How it was run: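 Transcript levels of BID, measured by qRT-PCR and normalized to three housekeeping genes, were fitted bidirectionally against DMSO controls. Cells were HepaRG, dosed 48 h at up to 100 uM.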

Caspase-3 (Homo sapiens) = Caspase-3 (Homo sapiens) (UniProt P42574); assay: LTEA_HepaRG_CASP3: Life Technologies and Expression Analysis (LTEA) Assay for cysteine-aspartic acid protease (CASP3) using HepaRG (AID 2283477)
How it was run: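 HepaRG, 48 h exposure, 8 conc. (top 100 uM, half-log steps, duplicate), 0.5% DMSO vehicle; qRT-PCR of CASP3 transcript, housekeeping-normalised (ACTB/GAPDH/POLR2A); bidirectional curve fit vs DMSO baseline.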

[10] = read-out: Cytochrome P450 (CYP24A1), CYP24A1 (gene 1591); assay: LTEA_HepaRG_CYP24A1: Life Technologies and Expression Analysis (LTEA) Assay for Cytochrome P450 (CYP24A1) using HepaRG (AID 2283478)
How it was run: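 qRT-PCR read-out: CYP24A1 transcript levels normalized to three housekeeping genes, bidirectional curve fits against 0.5% DMSO baseline. Human HepaRG cells treated 48 h with chemicals at eight concentrations from 100 uM in half-log steps.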

[11] = read-out: Cytochrome P450 (CYP1A2), CYP1A2 (gene 1544); assay: LTEA_HepaRG_CYP1A2: Life Technologies and Expression Analysis (LTEA) Assay for Cytochrome P450 (CYP1A2) using HepaRG (AID 2283479)
How it was run: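 HepaRG, 48 h exposure, top 100 uM, half-log 8-pt, 0.5% DMSO vehicle, duplicates. Readout: TaqMan qRT-PCR of CYP1A2 mRNA, housekeeping-normalized (ACTB/GAPDH/POLR2A). Gain/loss fit relative to DMSO baseline.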

[12] = read-out: cysteine-aspartic acid protease (CASP8), CASP8 (gene 841); assay: LTEA_HepaRG_CASP8: Life Technologies and Expression Analysis (LTEA) Assay for cysteine-aspartic acid protease (CASP8) using HepaRG (AID 2283480)
How it was run: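 HepaRG, 48 h exposure, duplicate wells; 8 conc, half-log from 100 uM, 0.5% DMSO. Serum-free induction medium. CASP8 mRNA by TaqMan qRT-PCR, norm. ACTB/GAPDH/POLR2A; gain/loss fitted vs DMSO.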

[13] = read-out: Cytochrome P450 (CYP2B6), CYP2B6 (gene 1555); assay: LTEA_HepaRG_CYP2B6: Life Technologies and Expression Analysis (LTEA) Assay for Cytochrome P450 (CYP2B6) using HepaRG (AID 2283481)
How it was run: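 Read-out is CYP2B6 mRNA by TaqMan qRT-PCR, normalized to three housekeeping genes and fitted bidirectionally against 0.5% DMSO baseline. Human HepaRG cells received test chemicals for 48 h, top concentration 100 uM, half-log dilutions.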

[14] = read-out: Cytochrome P450 2C19 (Homo sapiens) (UniProt P33261); assay: LTEA_HepaRG_CYP2C19: Life Technologies and Expression Analysis (LTEA) Assay for CYP2C19 using HepaRG (AID 2283482)
How it was run: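 HepaRG, 48 h chemical exposure, 8-pt half-log series from 100 uM in 0.5% DMSO, duplicates. Readout: CYP2C19 mRNA by TaqMan qRT-PCR, housekeeping-normalized. Bidirectional fit vs DMSO baseline; phenobarbital 1mM as induction control.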

CYP2C8 (gene 1558) = assay: LTEA_HepaRG_CYP2C8: Life Technologies and Expression Analysis (LTEA) Assay for CYP2C8 using HepaRG (AID 2283483)
How it was run: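 CYP2C8 mRNA induction or loss, by qRT-PCR normalized to ACTB/GAPDH/POLR2A, is read in HepaRG cells after 48 h treatment. Concentrations run from 100 uM down in half-log dilutions, with 0.5% DMSO as vehicle and baseline.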

CYP2C9 (gene 1559) = assay: LTEA_HepaRG_CYP2C9: Life Technologies and Expression Analysis (LTEA) Assay for CYP2C9 using HepaRG (AID 2283484)
How it was run: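 Cells plated 48 h, switched to serum-free induction medium, then treated in duplicate for 48 h at eight concentrations (max 100 uM, 0.5% DMSO). RNA then analysed by qRT-PCR for CYP2C9; curves fitted in both directions relative to DMSO.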

CYP2E1 (gene 1571) = assay: LTEA_HepaRG_CYP2E1: Life Technologies and Expression Analysis (LTEA) Assay for CYP2E1 using HepaRG (AID 2283485)
How it was run: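 Human liver line HepaRG, plated 48 h, then serum-free induction medium + chemical x 48 h; 8-pt CRC from 100 uM, half-log, 0.5% DMSO, n=2. Readout: CYP2E1 mRNA qRT-PCR vs ACTB/GAPDH/POLR2A; bidirectional fit vs DMSO.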

[15] = read-out: Alkaline Phosphatase, Placental (ALPP) gene, ALPP (gene 250); assay: LTEA_HepaRG_ALPP: Life Technologies and Expression Analysis (LTEA) Assay for Alkaline Phosphatase, Placental (ALPP) gene using HepaRG (AID 2283468)
How it was run: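 qRT-PCR readout of ALPP mRNA (Fluidigm TaqMan), normalized to ACTB/GAPDH/POLR2A, after 48 h chemical exposure of HepaRG cells; 8-point half-log series, top 100 uM, 0.5% DMSO vehicle. Bidirectional curve fit versus DMSO baseline.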

Measured: AC50

Apoptosis regulator Bcl-2 (Homo sapiens), sequence (P10415 whole entry, looked up): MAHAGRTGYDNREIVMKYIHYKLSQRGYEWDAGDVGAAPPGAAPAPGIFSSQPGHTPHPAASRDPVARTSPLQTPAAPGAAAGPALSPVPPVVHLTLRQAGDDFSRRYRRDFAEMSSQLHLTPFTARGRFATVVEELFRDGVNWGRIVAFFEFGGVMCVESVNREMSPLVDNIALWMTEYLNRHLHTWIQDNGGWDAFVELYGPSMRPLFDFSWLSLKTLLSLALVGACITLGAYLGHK
Caspase-3 (Homo sapiens), sequence (P42574 whole entry, looked up): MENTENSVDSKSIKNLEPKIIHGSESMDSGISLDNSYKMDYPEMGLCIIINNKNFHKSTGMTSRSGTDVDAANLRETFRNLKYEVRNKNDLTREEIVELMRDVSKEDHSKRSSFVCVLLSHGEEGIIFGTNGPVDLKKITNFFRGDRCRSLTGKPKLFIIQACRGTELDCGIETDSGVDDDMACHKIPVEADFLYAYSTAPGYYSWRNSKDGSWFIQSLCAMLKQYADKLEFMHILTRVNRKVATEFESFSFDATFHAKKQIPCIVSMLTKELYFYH
Cytochrome P450 2C19 (Homo sapiens), sequence (P33261 whole entry, looked up): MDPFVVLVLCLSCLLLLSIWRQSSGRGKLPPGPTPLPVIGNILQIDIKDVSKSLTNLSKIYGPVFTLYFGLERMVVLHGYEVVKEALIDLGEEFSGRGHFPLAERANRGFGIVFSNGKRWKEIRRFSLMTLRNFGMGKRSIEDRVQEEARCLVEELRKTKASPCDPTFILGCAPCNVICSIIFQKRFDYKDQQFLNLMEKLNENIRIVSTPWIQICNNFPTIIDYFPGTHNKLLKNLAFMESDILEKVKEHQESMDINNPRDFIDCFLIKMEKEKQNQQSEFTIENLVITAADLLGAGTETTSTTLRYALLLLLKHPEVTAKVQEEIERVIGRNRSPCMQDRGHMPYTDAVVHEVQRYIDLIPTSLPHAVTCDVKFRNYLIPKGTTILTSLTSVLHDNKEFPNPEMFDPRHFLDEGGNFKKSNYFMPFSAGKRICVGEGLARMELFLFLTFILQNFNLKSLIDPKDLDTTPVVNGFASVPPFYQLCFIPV

Cc1cc(F)ccc1-c1cc(N2CC[C@@H](O)[C@H]2CO)ncc1N(C)C(=O)C(C)(C)c1cc(C(F)(F)F)cc(C(F)(F)F)c1
inactive: [1] | [5] | [9] | [10] | [12] | CYP2C9 (gene 1559)
active: [2] 8.09 µM | [3] 72.1 µM | [4] 74.8 µM | [6] 18 µM | BCL2L11 (gene 10018) 52.7 µM | [7] 12.9 µM | [8] 19.7 µM | Caspase-3 (Homo sapiens) 76.6 µM | [11] 21.1 µM | [13] 22.3 µM | [14] 23.7 µM | CYP2C8 (gene 1558) 21.4 µM | CYP2E1 (gene 1571) 10.3 µM

O=C1O[C@H]([C@@H](O)CO)C(O)=C1O
inactive: [1] | [2] | [15] | [3] | [4] | [5] | [6] | BCL2L11 (gene 10018) | [7] | [8] | [9] | Caspase-3 (Homo sapiens) | [10] | [11] | [12] | [13] | [14] | CYP2C8 (gene 1558) | CYP2C9 (gene 1559) | CYP2E1 (gene 1571)

CCN(CC)C(=O)c1cc(S(=O)(=O)Cc2ccccc2)c(N2CCC(c3ccccc3)CC2)cc1N(CC)CCN(C)C
active: [1] 4.57 µM | [2] 32.7 µM | BCL2L11 (gene 10018) 25.7 µM | [7] 29.2 µM | Caspase-3 (Homo sapiens) 30.6 µM | [11] 6.01 µM | [12] 30.8 µM | [13] 5.04 µM | [14] 4.25 µM | CYP2C8 (gene 1558) 4.92 µM | CYP2C9 (gene 1559) 5.05 µM | CYP2E1 (gene 1571) 26 µM
inactive: [3] | [4] | [6] | [8] | [9] | [10]
